DT40 TDP1 no CPT = qHTS for Inhibitors of human tyrosyl-DNA phosphodiesterase 1 (TDP1): qHTS in cells in absence of CPT; AID 686978, 2013; 15% of 420,000 active; Potency, µM (doses to about 46.2 µM), for the others: at the highest dose activity change, negative = growth inhibition, usual class: inhibitors; DT40 Tdp1-/- hTDP1 cells, no CPT, ATP luminescence, 48 h; note: potency is the fitted concentration of half-maximal effect; nearly all actives have a fitted effect of over 55% in size
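A cellular qHTS used chicken DT40 cells lacking endogenous Tdp1 but carrying stably transfected human TDP1. Compounds were applied without camptothecin, and cell growth kinetics were judged by ATP-dependent luminescence after ≥48 hr.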
DT40 TDP1 CPT = growth inhibition of DT40 Tdp1-/-;hTDP1 cells with camptothecin (screen for TDP1 inhibitors) | AID 686979 | 12% of 420,000 active | Potency, µM (titrated, usually from 46.2 µM), inactives show at the highest dose activity change, negative = growth inhibition, most hits filed as inhibitors | chicken DT40 Tdp1-/-;hTDP1 cells + 20 nM CPT, ATP luminescence, 48 h; note: potency is the fitted concentration of half-maximal effect; nearly all actives have a fitted effect of over 55% in size
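Cell growth measured by CellTiter-Glo luminescence after a minimum 48 h, 37 C compound exposure with 20 nM CPT in Tdp1-knockout DT40 cells stably expressing hTDP1, seeded 400/well; qHTS titration format.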
HT1080 IDH1KD tx = toxicity to HT-1080 IDH1 knockdown cells (counter line). HT-1080 IDH1 knockdown viability, ATP luminescence, 48 h. Potency, µM (doses to about 46.1 µM), for the others: at the top dose activity, negative = toxicity, usual class: cytotoxic. 2% of 360,000 active;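 note: potency is the fitted concentration of half-maximal effect; 0% = DMSO wells and -100% = cell-free medium wells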
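In this qHTS, HT-1080 cells depleted of IDH1 are exposed for 48 h at 37 °C to compound titrations. Toxicity is scored from CellTiter-Glo luminescence, with DMSO as full viability and medium alone as none.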
HT1080-NT tox = kills 2HG-producing HT-1080-NT fibrosarcoma cells; HT-1080-NT fibrosarcoma viability, CellTiter-Glo ATP luminescence, 48 h; Potency, µM (top dose mostly 46.1 µM), for the others: at the highest dose activity, negative = less viability, usual class: cytotoxic; 1.6% of 360,000 active;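 note: NT is the 2HG producing partner of a matched IDH1 knockdown line; potency is the fitted concentration of half-maximal effect; 0% = DMSO-treated cells and -100% = media-only wells without cells; nearly all actives have a fitted effect of over 55% in size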
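HT-1080-NT fibrosarcoma cells (2HG-overproducing), 750 cells/well in RPMI with 5% FBS, dosed after 2 h and incubated 48 h at 37C. CellTiter-Glo luminescence normalized to DMSO and no-cell wells; concentration-response curves fitted and classed.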
12-LOX inh = blocks human arachidonate 12S-lipoxygenase. P18054. purified 12hLO, xylenol orange hydroperoxide absorbance. Potency, µM (doses to about 108 µM), inactives show top-dose activity change, negative = inhibition, actives largely listed as inhibitors. 1.1% of 580,000 active; note: potency is the fitted concentration of half-maximal effect
Target sequence (P18054 whole entry, looked up): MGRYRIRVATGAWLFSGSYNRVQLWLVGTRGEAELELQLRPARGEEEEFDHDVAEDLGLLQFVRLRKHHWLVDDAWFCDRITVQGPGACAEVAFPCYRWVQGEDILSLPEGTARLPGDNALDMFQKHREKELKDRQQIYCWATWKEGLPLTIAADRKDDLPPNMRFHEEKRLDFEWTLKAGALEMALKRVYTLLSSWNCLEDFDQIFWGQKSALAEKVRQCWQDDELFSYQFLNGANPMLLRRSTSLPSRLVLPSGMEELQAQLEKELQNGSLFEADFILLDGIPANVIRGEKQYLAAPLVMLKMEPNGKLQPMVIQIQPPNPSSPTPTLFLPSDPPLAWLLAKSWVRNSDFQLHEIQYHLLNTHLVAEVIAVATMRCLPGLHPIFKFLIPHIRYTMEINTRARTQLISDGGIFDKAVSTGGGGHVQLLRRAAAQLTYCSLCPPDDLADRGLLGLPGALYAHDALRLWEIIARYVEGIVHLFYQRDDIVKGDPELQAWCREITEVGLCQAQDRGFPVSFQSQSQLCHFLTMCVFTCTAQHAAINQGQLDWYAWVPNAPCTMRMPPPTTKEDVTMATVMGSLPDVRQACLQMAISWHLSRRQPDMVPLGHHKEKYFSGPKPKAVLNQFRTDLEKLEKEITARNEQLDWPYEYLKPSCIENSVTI
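Purified human 12hLO (150 nM final) in 25 mM Hepes, 0.01% Triton X-100, pH 7.0 was preincubated 15 min at room temperature with compound. Then 40 uM arachidonic acid was added, 30 min. Hydroperoxide was read by Fe-XO absorbance ratio 573/405 nm.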
IL-1B inflam inh = inflammasome signaling inhibition, IL-1 beta readout; AID 743279; THP-1 LPS/ATP IL-1B secretion, AlphaLISA, 16 h; stronger effect = lower value; 4.7% of 360,000 active; activity change, % at 57.5 µM; in the data active = activity change below about -50%; inconclusive = mostly about -30% to -49%
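Secreted IL-1B measured by AlphaLISA bead assay after 16 h compound exposure of THP-1 cells; compounds (final up to 57.5 uM) added 1 h before LPS (250 ng/mL) and ATP (1.25 mM) stimulation; lower signal means less secretion.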
The depositor's hits bear a star; ? = inconclusive; / = no result shown; [ ] = remark or other dose. The full list was thinned out, with hits kept by preference. Unless noted, calls come from the whole dose curve; as a rule, active = well fitted curve in the direction sought with a large enough effect; inconclusive = small, poorly fitted or top-dose-only effect, or another doubt; inactive = no such curve, though single readings can be large; an effect the other way counts as inactive or inconclusive. Unless noted, % is set by controls: 0 for no effect and ±100 for the full control effect.

SMILES	DT40 TDP1 no CPT	DT40 TDP1 CPT	HT1080 IDH1KD tx	HT1080-NT tox	12-LOX inh	IL-1B inflam inh
O=C(Nc1ccc(Nc2ccccc2)cc1)c1cc([N+](=O)[O-])ccc1Cl	16.4µM*	?	18.4µM*	?	16.6%	-67.5*
CCOC(=O)N1CCc2c(sc3c2c(=O)n(Cc2ccccc2)c(=O)n3CC(=O)Nc2ccc(C)cc2C)C1	-4.5%	-6.7%	/	/	-11.2%	/
CC(=O)Nc1ccc2nc(SCC(=O)Nc3ccc(N4CCOCC4)c(Cl)c3)sc2c1	?	?	-13.5%	-0.3%	?	0.0
COc1cccc(NC(=O)C2CCN(S(=O)(=O)c3ccc4c(c3)NC(=O)C(C)S4)CC2)c1 (stereo not drawn)	20.6µM*	20.6µM*	-16.8%	-26.0%	-5.6%	26.4
Cc1nnc(SC(C)C(=O)NC2CCCc3ccccc32)n1-c1ccccc1 (stereo not drawn)	-11.9%	0.3%	7.7%	10.4%	5.4%	-4.7
Cc1ccc(N2CC(C(=O)Nc3c(C)nn(C)c3C)CC2=O)cc1 (stereo not drawn)	/	/	/	/	1.4%	/
CN(C)c1ccc(CNC(=O)C2CCCN(S(=O)(=O)c3ccc4c(ccn4C)c3)C2)cc1 (stereo not drawn)	20.6µM*	16.4µM*	/	/	-17.4%	/
COc1ccc(S(=O)(=O)N2CCCCCC2)cc1NC(=O)c1ccccc1F	-80.5%	16.4µM*	-1.6%	-5.0%	288.4%	0.0
NC(=S)N/N=C/c1ccc(-c2cc(Cl)c(Cl)cc2Cl)o1	4.61µM*	3.66µM*	?	?	?	28.7
COC(=O)C1(NC(=O)c2ccc(Cl)c(Cl)c2)CCCCC1	/	/	/	/	-25.2%	/
Cc1cc(Cl)ccc1N(CC(=O)NCc1ccccc1)S(C)(=O)=O	-3.6%	-30.0%	-0.3%	-3.0%	24.9%	8.4
COc1ccc(CNC(=O)Nc2nc(C(N)CCc3ccccc3)cs2)cc1 (stereo not drawn)	?	?	?	18.4µM*	-2.8%	-56.1*
CCCc1ccc(C(=O)O)cc1	-4.1%	-0.5%	/	/	/	/
CN(C)C[C@@H]1CN(Cc2ccncc2)C[C@H]1NC(=O)c1ccc(Cl)cc1	/	/	/	/	38.1%	/
CCN(Cc1ccc(OC)c(OC)c1)C(=O)CCc1ncc(-c2ccccc2)o1	/	/	/	/	3.4%	/
Cc1ccc(C(=O)Nc2cccc(-c3nc(CNC(=O)c4ccc(F)cc4Cl)c(C)o3)c2)s1	0.3%	10.4%[9.04 µM]	/	/	5.8%	/
Cc1ccc2nc(-c3ccc(Cl)cc3)c(CC3CCCCC3)n2c1	?	?	?	?	?	-2.8
CC1CCC(NC(=O)c2cc3n(n2)CC(c2ccc4c(c2)OCO4)OC3)CC1 (stereo not drawn)	/	/	/	/	17.4%	/
CC(=O)Oc1ccc(Oc2ccc(-c3noc(C)n3)cc2)cc1	11.6µM*	20.6µM*	-29.4%	-3.0%	3.3%	0.0
CC1=C(C(=O)N2CCOCC2)CC(CC(=O)NCCCCc2ccccc2)C(=O)N1Cc1ccc(F)cc1 (stereo not drawn)	?	-18.1%	5.0%	4.8%	-2.8%	25.5
CN1C(=O)c2cccn2CC1C(=O)N1CCOCC1 (stereo not drawn)	/	/	/	/	8.3%	/
CC1CCN(S(=O)(=O)c2ccc3c(c2)c(=O)c(C(=O)NCc2ccc(Cl)cc2)cn3C)CC1	4.61µM*	-27.0%	/	/	?	/
CCOc1cc(/C=N/NC(=O)Cn2nc([N+](=O)[O-])cc2C)cc(Br)c1OCc1ccccc1C	?	23.1µM*	?	?	0.0%	8.8
Cc1ccc(O)c(C(=O)CC(=O)c2ccccc2Cl)c1	4.61µM*	2.31µM*	11.6µM*	?	15.6%	0.0
COc1ccc(N=C2SC(CC(=O)Nc3ccccc3)C(=O)N2CCc2ccccn2)cc1 (stereo not drawn)	?	?	10.1%	1.5%	-23.4%	-12.6
CCOC(=O)c1cc(-c2ccccc2)n(CC(=O)N(C)c2ccc(OC)cc2)c1C	23.1µM*	?	/	/	-22.3%	/
CC1Cc2nc(SCC(=O)c3ccccc3)n(Cc3ccccc3)c(=O)c2S1 (stereo not drawn)	10.3µM*	10.3µM*	-11.5%	-20.1%	1.0%[57.4 µM]	?

Screening results: PubChem, National Center for Advancing Translational Sciences (NCATS)
